Here are results for 29 molecules from PubChem BioAssay (EPA / NIEHS).

Active and inactive are the calls of the source. Rule for the calls: active = hit-call score of the fitted dose curve at least 0.9, where 1 is the maximum; inactive = score below 0.9.

The first assay can be described thus: CCTE_Padilla_ZF_Score.Tail: CCTE's 144 Hour Post-fertilization zebrafish Assay Score for Tail Malformation, Padilla Lab (AID 2284414). The procedure, abridged: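 Wild-type zebrafish embryos, one per well in 200 uL 10% Hanks', dosed at 6-8 hpf, sealed, and kept at 26 C on a 14:10 h light cycle. Chemical was rinsed out at 5 dpf. Blinded brightfield scoring of tail defects followed at 6 dpf.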
With `CCCCCCCCC(F)(F)C(F)(F)C(F)(F)C(F)(F)C(F)(F)C(F)(F)F`, the result was inactive.

As to `C=C(C)C(=O)OCCC(F)(F)C(F)(F)C(F)(F)C(F)(F)C(F)(C(F)(F)F)C(F)(F)F`, the molecule was called inactive.

Consider `OCC(F)(F)C(F)(F)C(F)(F)C(F)F`, for which the outcome was inactive.

With `FC(F)(F)C(F)(F)C(F)(F)C(F)(F)C(F)(F)CCI`, the call was inactive.

Regarding `O=C(O)C(F)(F)C(F)(F)C(F)(F)C(F)(F)C(F)(F)C(F)(F)C(F)(F)C(F)(F)C(F)(F)C(F)(F)C(F)(F)C(F)(F)C(F)(F)F`, the outcome was inactive.

With `C=CC(=O)OCC(F)(F)C(F)(F)C(F)(F)C(F)(F)C(F)(F)C(F)(F)C(F)(F)F`, the call was inactive.

Consider `FC(F)(F)C(F)(F)C(F)(F)C(F)(F)C(F)(F)C(F)(F)C(F)(F)C(F)(F)CCS`, for which the molecule was called inactive.

With `FC(F)(F)C(F)(F)C(F)(F)C(F)(F)CCI`, the result was inactive.

In the case of `O=C(O)C(F)(F)C(F)(F)C(F)(F)F`, the molecule was called inactive.

For `FC(F)(Br)C(F)(F)C(F)(F)C(F)(F)C(F)(F)C(F)(F)Br`, the molecule was called inactive.

The AC50 is the concentration at which the activity in the assay is half-maximal. Consider `FC(F)(I)C(F)(F)C(F)(F)C(F)(F)I`, for which the AC50 was 80.4 µM (active).

For the molecule `O=C(O)C(F)(F)C(F)(F)C(F)(F)C(F)(F)C(F)(F)C(F)(F)C(F)(F)C(F)(F)C(F)(F)C(F)(F)C(F)(F)C(F)(F)F`, the outcome was inactive.

The next assay is described as follows: CCTE_Padilla_ZF_Score.Blood_pooling: CCTE's 144 Hour Post-fertilization zebrafish Assay Score for Blood Pooling, Padilla Lab (AID 2284415). A digest of the protocol:
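Wild-type outbred zebrafish embryos, one per well in 10% Hanks', exposed from 6–8 hpf in sealed plates at 26C on 14:10 h light:dark, rinsed at 5 dpf. Blinded stereomicroscope scoring of blood pooling at 6 dpf; gain-of-signal versus DMSO.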
For `FC(F)(F)C(F)(F)C(F)(F)C(F)(F)C(F)(F)C(F)(F)CC1CO1` (stereo not given), the molecule was classed as inactive.

For `C=CC(F)(F)C(F)(F)C(F)(F)C(F)(F)C(F)(F)C(F)(F)C(F)(F)C(F)(F)F`, the call was inactive.

As for `FC(F)(F)C(F)(F)C(F)(F)C(F)(F)C(F)(F)C(F)(F)C(F)(F)C(F)(F)F`, the outcome was inactive.

As to `FC(F)(F)C(F)(F)C(F)(F)C(F)(F)C(F)(F)C(F)(F)C(F)(F)I`, the outcome was inactive.

Turning to `O=C(O)C(F)(F)C(F)(F)OC(F)(F)F`, the call was inactive.

Turning to `O=C(O)C(F)(F)C(F)(F)C(F)F`, the call was inactive.

Regarding `O=C(O)C(F)(F)C(F)(F)F`, the molecule was classed as inactive.

Regarding `N=C(N)C(F)(F)C(F)(F)C(F)(F)C(F)(F)C(F)(F)C(F)(F)C(F)(F)F`, the outcome was inactive.

On to `O=C(O)C(F)(F)C(F)(F)C(F)(F)C(F)(F)C(F)(F)C(F)(F)C(F)(F)C(F)(F)Cl`, for which the call was inactive.

In the case of `O=S(=O)(OCCOC(F)(F)F)C(F)(F)F`, the result was inactive.

Take `FC(F)(F)C(F)(F)CNCC(F)(F)C(F)(F)F`: the call was inactive.

Regarding `O=C(O)C(F)(OC(F)(F)C(F)(OC(F)(F)C(F)(OC(F)(F)C(F)(F)C(F)(F)F)C(F)(F)F)C(F)(F)F)C(F)(F)F` (stereo not given), the outcome was inactive.

In the case of `C=CC(=O)OCC(F)(F)C(F)(F)C(F)(F)C(F)(F)COC(=O)C=C`, the molecule was called inactive.

Turning to `O=C(O)C=C(C(F)(F)F)C(F)(F)F`, the molecule was classed as inactive.

As for `Cc1ccc(S(=O)(=O)OCC(F)(F)C(F)(F)C(F)(F)C(F)(F)C(F)(F)C(F)F)cc1`, the molecule was classed as inactive.

For the molecule `FC(F)(F)C(F)(F)C(F)(F)CI`, the outcome was inactive.

Regarding `O=S(=O)(O)C(F)(F)C(F)(F)C(F)(F)C(F)(F)C(F)(F)C(F)(F)C(F)(F)F`, the AC50 is 63.4 µM (active).

For the molecule `CCCCCCCCC(F)(F)C(F)(F)C(F)(F)C(F)(F)C(F)(F)C(F)(F)F`, the molecule was classed as inactive.

With `C=C(C)C(=O)OCCC(F)(F)C(F)(F)C(F)(F)C(F)(F)C(F)(C(F)(F)F)C(F)(F)F`, the call was inactive.

As for `OCC(F)(F)C(F)(F)C(F)(F)C(F)F`, the outcome was inactive.

In the case of `FC(F)(F)C(F)(F)C(F)(F)C(F)(F)C(F)(F)CCI`, the call was inactive.

With `O=C(O)C(F)(F)C(F)(F)C(F)(F)C(F)(F)C(F)(F)C(F)(F)C(F)(F)C(F)(F)C(F)(F)C(F)(F)C(F)(F)C(F)(F)C(F)(F)F`, the molecule was called inactive.

Regarding `C=CC(=O)OCC(F)(F)C(F)(F)C(F)(F)C(F)(F)C(F)(F)C(F)(F)C(F)(F)F`, the call was inactive.

As for `FC(F)(F)C(F)(F)C(F)(F)C(F)(F)C(F)(F)C(F)(F)C(F)(F)C(F)(F)CCS`, the molecule was classed as inactive.

For `FC(F)(F)C(F)(F)C(F)(F)C(F)(F)CCI`, the molecule was classed as inactive.

With `O=C(O)C(F)(F)C(F)(F)C(F)(F)F`, the outcome was inactive.

With `FC(F)(Br)C(F)(F)C(F)(F)C(F)(F)C(F)(F)C(F)(F)Br`, the molecule was classed as inactive.

`FC(F)(I)C(F)(F)C(F)(F)C(F)(F)I`: the molecule was classed as inactive.

`O=C(O)C(F)(F)C(F)(F)C(F)(F)C(F)(F)C(F)(F)C(F)(F)C(F)(F)C(F)(F)C(F)(F)C(F)(F)C(F)(F)C(F)(F)F`: the call was inactive.

The nature of a further assay: CCTE_Padilla_ZF_Score.Any: CCTE's 144 Hour Post-fertilization zebrafish Assay Score for Any Mortality or Malformation, Padilla Lab (AID 2284416). A digest of the protocol:
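Wild-type zebrafish embryos with chorions, one per well in 10% Hanks' from 6–8 hpf, dosed in sealed plates at 26 C, 14:10 h light:dark; rinsed at 5 dpf; blinded scoring at 6 dpf for death or malformation, versus DMSO.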
In the case of `FC(F)(F)C(F)(F)C(F)(F)C(F)(F)C(F)(F)C(F)(F)CC1CO1` (stereo not given), the result was inactive.

`C=CC(F)(F)C(F)(F)C(F)(F)C(F)(F)C(F)(F)C(F)(F)C(F)(F)C(F)(F)F`: the call was inactive.

In the case of `FC(F)(F)C(F)(F)C(F)(F)C(F)(F)C(F)(F)C(F)(F)C(F)(F)C(F)(F)F`, the result was inactive.

Take `FC(F)(F)C(F)(F)C(F)(F)C(F)(F)C(F)(F)C(F)(F)C(F)(F)I`: the AC50 was 12.4 µM (active).

Regarding `O=C(O)C(F)(F)C(F)(F)OC(F)(F)F`, the result was inactive.

Regarding `O=C(O)C(F)(F)C(F)(F)C(F)F`, the result was inactive.

Consider `O=C(O)C(F)(F)C(F)(F)F`, for which the call was inactive.

Regarding `N=C(N)C(F)(F)C(F)(F)C(F)(F)C(F)(F)C(F)(F)C(F)(F)C(F)(F)F`, the AC50 was 22.2 µM (active).

For the molecule `O=C(O)C(F)(F)C(F)(F)C(F)(F)C(F)(F)C(F)(F)C(F)(F)C(F)(F)C(F)(F)Cl`, the AC50 was 10 µM (active).

Consider `O=S(=O)(OCCOC(F)(F)F)C(F)(F)F`, for which the result was inactive.

Consider `FC(F)(F)C(F)(F)CNCC(F)(F)C(F)(F)F`, for which the AC50 was 0.00326 µM (active).

Consider `O=C(O)C(F)(OC(F)(F)C(F)(OC(F)(F)C(F)(OC(F)(F)C(F)(F)C(F)(F)F)C(F)(F)F)C(F)(F)F)C(F)(F)F` (stereo not given), for which the molecule was called inactive.

Turning to `C=CC(=O)OCC(F)(F)C(F)(F)C(F)(F)C(F)(F)COC(=O)C=C`, the AC50 is 4.38 µM (active).

As to `O=C(O)C=C(C(F)(F)F)C(F)(F)F`, the call was inactive.

Turning to `Cc1ccc(S(=O)(=O)OCC(F)(F)C(F)(F)C(F)(F)C(F)(F)C(F)(F)C(F)F)cc1`, the AC50 was 22.9 µM (active).

For `FC(F)(F)C(F)(F)C(F)(F)CI`, the outcome was inactive.

As to `O=S(=O)(O)C(F)(F)C(F)(F)C(F)(F)C(F)(F)C(F)(F)C(F)(F)C(F)(F)F`, the AC50 is 21.3 µM (active).

For `CCCCCCCCC(F)(F)C(F)(F)C(F)(F)C(F)(F)C(F)(F)C(F)(F)F`, the result was inactive.

With `C=C(C)C(=O)OCCC(F)(F)C(F)(F)C(F)(F)C(F)(F)C(F)(C(F)(F)F)C(F)(F)F`, the result was inactive.

For `OCC(F)(F)C(F)(F)C(F)(F)C(F)F`, the outcome was inactive.

For `FC(F)(F)C(F)(F)C(F)(F)C(F)(F)C(F)(F)CCI`, the AC50 was 31.9 µM (active).

Regarding `O=C(O)C(F)(F)C(F)(F)C(F)(F)C(F)(F)C(F)(F)C(F)(F)C(F)(F)C(F)(F)C(F)(F)C(F)(F)C(F)(F)C(F)(F)C(F)(F)F`, the outcome was inactive.

Take `C=CC(=O)OCC(F)(F)C(F)(F)C(F)(F)C(F)(F)C(F)(F)C(F)(F)C(F)(F)F`: the result was inactive.

`FC(F)(F)C(F)(F)C(F)(F)C(F)(F)C(F)(F)C(F)(F)C(F)(F)C(F)(F)CCS`: the call was inactive.

`FC(F)(F)C(F)(F)C(F)(F)C(F)(F)CCI`: the outcome was inactive.

For the molecule `O=C(O)C(F)(F)C(F)(F)C(F)(F)F`, the molecule was called inactive.

Take `FC(F)(Br)C(F)(F)C(F)(F)C(F)(F)C(F)(F)C(F)(F)Br`: the outcome was inactive.

Turning to `FC(F)(I)C(F)(F)C(F)(F)C(F)(F)I`, the AC50 is 16.9 µM (active).

In the case of `O=C(O)C(F)(F)C(F)(F)C(F)(F)C(F)(F)C(F)(F)C(F)(F)C(F)(F)C(F)(F)C(F)(F)C(F)(F)C(F)(F)C(F)(F)F`, the molecule was called inactive.
